Screens deposited in PubChem by several laboratories.
Hits are enriched below; roughly 4.2% of the tested compounds scored in any of these assays.
ssDAF12 agonist – activators of S. stercoralis DAF-12 nuclear receptor. HEK293 ssDAF-12/GRIP1 lit1-tk-luc reporter, luminescence; % of 3 µM dafachronic acid response. activation, % at 6.8 µM. hit rate 1% among 370,000. AID 652126;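 active = activation above the mean over all tested compounds plus 3 SD, cut at about 0.9% in these data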
Wnt bcat act – activates Wnt/beta-catenin signaling in a reporter cell assay; activator, plate reader; activation, % at 9.35 µM; hit rate 1.2% among 300,000; AID 743398; in the data active = activation above about 30%, passing the limit was not always enough; inconclusive = no clear call, values can overlap the other calls
hgDAF-12 ag – activates the H. glycines DAF-12 receptor ligand-binding domain; HEK293 GAL4-hgDAF12 UAS-luciferase reporter, agonist luminescence; normalized to butyrate control; activation, % at 6.8 µM; hit rate 1.8% among 370,000; AID 687014;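 active = activation above a cutoff set at the mean of all screened compounds plus 3 SD, cut at about 10% in these data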
esBAF inh – blocks esBAF chromatin remodeling in mouse ES cells; hit rate 2% among 350,000; reporter increase, % at 12.5 µM; Bmi1-luciferase knock-in reporter, 24 h; 100% = twice the neutral-well signal; in the data active = activation above about 40%; inconclusive = no clear call, values can overlap the other calls;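 note: a rise in the Bmi1 reporter signal indicates esBAF inhibition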
hcDAF12 agonist – activators of H. contortus DAF-12 nuclear receptor | AID 652067 | activation, % at 6.8 µM | hit rate 1.4% among 370,000 | HEK293 hcDAF-12 lit1-tk-luc reporter, luminescence; 0% DMSO, 100% Δ7-dafachronic acid;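 active = activation above the mean of all tested compounds plus 3 SD, cut at about 5.5% in these data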
DAX1 inh – DAX1 (NR0B1) inhibition, primary screen; HEK293T StAR-luciferase reporter, SF-1/DAX-1 repression relief; hit rate 1.1% among 370,000; inhibition, % at 6.8 µM; AID 652010;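 active = inhibition above the mean over all tested compounds plus 3 SD, cut at about 3.6% in these data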;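 note: higher inhibition means more luminescence from relief of DAX-1 repression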
Of the large screens only hits and unclear results are named; the others gave an inactive call.

Cc1cc(C)nc(N/N=C/c2ccccc2OCc2ccc(Cl)cc2)n1	Wnt bcat act 35 (no result: esBAF inh)
O/C(=C\c1nc2ccccc2nc1/C=C(\O)c1ccccc1)c1ccccc1	none (no result: ssDAF12 agonist, Wnt bcat act, hgDAF-12 ag, hcDAF12 agonist, DAX1 inh)
Cc1ccccc1NC(=O)CN(C)S(=O)(=O)c1ccc2c(c1)n(C)c(=O)c(=O)n2C	none
Cc1cc(NC(=O)Nc2ccc(Cl)cc2)no1	esBAF inh 47.4
CCCc1cc(C(=O)Nc2cc(C)ccc2O)no1	esBAF inh 57.1
CCCC(=O)Nc1ccc2c(c1)C(=O)N(C)[C@@H]1CC[C@H](CC(=O)NCCc3ccncc3)O[C@@H]1CO2	none (no result: ssDAF12 agonist, Wnt bcat act, hgDAF-12 ag, hcDAF12 agonist, DAX1 inh)
Cc1cc(NC(=O)C2CC2)n(-c2nc3ccccc3s2)n1	hcDAF12 agonist 5.6
COc1ccc(CN(C)C[C@@H]2Oc3ccc(NC(=O)Nc4ccc(C(F)(F)F)cc4)cc3C(=O)N([C@H](C)CO)C[C@@H]2C)cc1	none (no result: ssDAF12 agonist, Wnt bcat act, hgDAF-12 ag, hcDAF12 agonist, DAX1 inh)
CC1=NN(C(N)=S)C(=O)C1N=Nc1cccc(C)c1 (stereo unspecified)	esBAF inh 67
CCSc1nnc(NC(=O)c2ccc3nc[nH]c3c2)s1	hgDAF-12 ag 12.6, esBAF inh 90.7
Cc1nc(N)[nH]c(=O)c1CCCNc1ccc(CCC2(CCl)OCCO2)cc1	hgDAF-12 ag 13
NS(=O)(=O)c1ccc(NC(=O)Nc2ccc(Cl)cc2)cc1	hgDAF-12 ag 12.5 (no result: esBAF inh)
COc1ccc(/C=N\NC(=O)c2ccccc2Br)cc1COc1ccc(F)cc1	none
O=C(O)c1ccc(-c2nc(-c3ccccc3Cl)cs2)cc1	none (no result: esBAF inh)
O=C(Nc1ccsc1C(=O)O)c1cccc(C(F)(F)F)c1	none (no result: esBAF inh)
Cc1ccc(O)c(C2=Nc3ccccc3N=C(c3cccs3)C2)c1	none (no result: Wnt bcat act, esBAF inh)
Cc1ccc(Cl)cc1N1CCN(C(=O)C2CCC(=O)N2C(C)C)CC1 (stereo unspecified)	ssDAF12 agonist 1.7
O=C(CSc1ccccn1)N/N=C/c1c[nH]c2ccccc12	hcDAF12 agonist 5.8 (no result: esBAF inh)
CC(C)Oc1cccc(-c2cc(C(=O)N3CCN(c4ncccn4)CC3)c3ccccc3n2)c1	esBAF inh 60
COc1ccc(C(=O)NCC2OCCc3ccccc32)c(O)c1 (stereo unspecified)	esBAF inh 67 (no result: Wnt bcat act)
Cc1cccc(C)c1OCc1cc(C(=O)N2CCC(c3ccccc3)CC2)no1	none
COc1ccc(OC(=O)c2cccc([N+](=O)[O-])c2)c(C(=O)/C=C/c2cccs2)c1	none
Nc1c(-c2ccc(Cl)cc2)nnn1-c1ccccc1	Wnt bcat act 66.9, hgDAF-12 ag 10.9, esBAF inh 78.8
O=c1/c(=C/c2ccc(O)cc2)sc2n1CCCN=2	none (no result: Wnt bcat act, esBAF inh)
Cc1csc(NC(=O)c2ccc(C)o2)n1	hgDAF-12 ag 11.8 (no result: esBAF inh)
Cc1cc(C)n2nc(C(=O)NCc3ccccc3)cc2n1	none
O=[N+]([O-])c1ccc2nc(N3CCCC3)sc2c1	esBAF inh 79.0
CC(C)CC#Cc1cnc2c(c1)C(=O)N([C@@H](C)CO)C[C@H](C)[C@@H](CN(C)Cc1cncnc1)O2	none (no result: ssDAF12 agonist, Wnt bcat act, hgDAF-12 ag, hcDAF12 agonist, DAX1 inh)
Cc1cc(-c2ccccc2)nc(N/N=C/c2ccccc2F)n1	esBAF inh 56
O=C(c1ccccc1F)N1C[C@@H]2[C@H](c3ccccc31)[C@@H](CO)N2C(=O)c1ccncc1	none (no result: ssDAF12 agonist, Wnt bcat act, hgDAF-12 ag, hcDAF12 agonist, DAX1 inh)
CCCC(=O)N1CCN(c2nc3ccc(Cl)cc3s2)CC1	esBAF inh 52.0
CCCCCCOC(=O)c1ccc(OC(=O)c2cccnc2)cc1	esBAF inh 52 (no result: ssDAF12 agonist, Wnt bcat act, hgDAF-12 ag, hcDAF12 agonist, DAX1 inh)
CC(C)NC(=O)C1C(c2ccccc2)=Nc2ccccc2N1C(=O)c1ccc(C(F)(F)F)cc1 (stereo unspecified)	ssDAF12 agonist 2.3 (no result: esBAF inh)
COc1ccc(CCNC2CC(=O)N(CCc3ccc(OC)c(OC)c3)C2=O)cc1 (stereo unspecified)	none (no result: Wnt bcat act)
CC(C)NC(=O)c1ccc(NC(=O)CC2SC(N3CCCCC3)=NC2=O)cc1 (stereo unspecified)	ssDAF12 agonist 1.7
CCCNC(=O)N(C)C[C@@H]1Oc2ncc(C#CC3CC3)cc2C(=O)N([C@@H](C)CO)C[C@@H]1C	none (no result: ssDAF12 agonist, Wnt bcat act, hgDAF-12 ag, hcDAF12 agonist, DAX1 inh)
COc1ccc(NC2CC(=O)N(C(C)C)C2=O)cc1 (stereo unspecified)	esBAF inh 60
CS(=O)(=O)Nc1ccc2c(c1)[C@H]1C[C@@H](CC(=O)NCc3ccncc3)O[C@@H](CO)[C@H]1O2	none (no result: ssDAF12 agonist, Wnt bcat act, hgDAF-12 ag, hcDAF12 agonist, DAX1 inh)
Cc1occc1C(=O)NNC(=O)c1ccccc1F	Wnt bcat act 37 (no result: esBAF inh)
Cc1nc2cc3nc(C)sc3cc2s1	esBAF inh 50 (no result: Wnt bcat act)
